# Calls of active or inactive are those of the source.
# Key:
# [1] = compound effects on lung adenocarcinoma cell viability – A549, calcein-AM fluorescence, 48 h, basal, profiling panel (AID 1162); conditions: higher = more signal
# [2] = compound effects on differentiated 3T3-L1 adipocyte viability – cell-based, 3T3-L1 adipocytes, calcein-AM fluorescence, 48 h, basal, profiling panel (AID 1163); conditions: 3T3-L1 adipocytes viability, higher = more signal
# [3] = compound effects on hepatocellular carcinoma cell viability – HepG2, calcein-AM fluorescence, 48 h, basal, profiling panel (AID 1164); conditions: higher = more signal
# [4] = compound effects on multiple myeloma cell viability – MM1S, calcein-AM fluorescence, 48 h, basal, profiling panel (AID 1165); conditions: higher = more signal
# [5] = calcein-AM signal in unstimulated myeloma cells – cell-based, calcein-AM fluorescence, 48 h, PK04 Diversity Set, profiling panel (AID 1166); conditions: RPMI8226 myeloma viability, higher = more signal;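 also: cells grown under basal conditions without added stimulus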
# [6] = JC-1 mitochondrial signal, unstimulated HepG2 cells – cell-based, JC-1 fluorescence, 24 h, 100 nL compound, profiling panel (AID 1167); conditions: HepG2 mitochondrial potential, higher = more signal
# [7] = JC-1 mitochondrial signal, unstimulated adipocytes – cell-based, JC-1 fluorescence, 3T3-L1 adipocytes, 24 h, 100 nL compound, profiling panel (AID 1168); conditions: JC-1 mitochondrial fluorescence, higher = more signal, called active from +8 up or from −8 down
# [8] = JC-1 mitochondrial signal, unstimulated myeloma cells – cell-based, JC-1 fluorescence, RPMI8226, 24 h, 100 nL compound, profiling panel (AID 1169); conditions: JC-1 mitochondrial potential fluorescence, higher = more signal
# [9] = JC-1 mitochondrial signal, unstimulated MM1S myeloma – cell-based, JC-1 fluorescence, 24 h, 100 nL compound, profiling panel (AID 1170); conditions: MM1S mitochondrial potential, higher = more signal
# [10] = resazurin metabolic signal in A549 cells – cell-based, resazurin fluorescence, 24 h, PK04 Diversity Set, profiling panel (AID 1171); conditions: A549 viability, higher = more signal, called active from +8 up or from −8 down
# Also: test concentration not given here.
SMILES,z-score [1],z-score [2],z-score [3],z-score [4],z-score [5],z-score [6],z-score [7],z-score [8],z-score [9],z-score [10]
COc1ccc(CCNC(=O)[C@@]2(Sc3ccc(C)cc3)CC(=O)N(C3CCCCC3)[C@@H]2c2ccc(CO)cc2I)cc1,1.06,-0.475,-0.242,-2.14,-2.93,-0.836,-0.792 (inactive),-0.632,-1.33,1.11 (inactive)
C=CCNC(=O)[C@@H]1[C@H]2C(=O)O[C@H](c3ccccc3)[C@H](c3ccccc3)N2[C@H](c2ccccc2OCCO)[C@@]12C(=O)N(C(=O)OCCOC)c1ccc(C#CCNC(N)=O)cc12,0.843,0.595,0.886,0.765,0.425,0.766,0.586 (inactive),0.159,-0.341,-0.768 (inactive)
CN1C(=O)C2C=CC(C(O)C3=C[C@H]4C[C@@H](C3)C4(C)C)N(Nc3ccccc3)C2C1=O (stereo not given in full),-0.456,-0.893,-0.0728,-2.52,-0.724,-1.75,-0.209 (inactive),-0.353,-0.39,0.0383 (inactive)
CCCC#C[Si](O[C@H](CC)c1cn([C@H](CO)Cc2ccccc2)nn1)(C(C)C)C(C)C,0.0096,-0.263,0.0341,-1.21,0.0028,-0.371,0.406 (inactive),0.78,-0.752,0.401 (inactive)
[N-]=[N+]=NCc1ccccc1[C@@H]1OC(c2ccc(OCCCO)cc2)=N[C@]1(CCS(=O)(=O)c1ccccc1)C(=O)NCc1ccccc1,-0.137,1.09,0.0616,-0.158,-1.04,-0.0428,0.0135 (inactive),-0.143,-0.979,0.201 (inactive)
COC(=O)[C@@]1(Cc2ccc(OC)cc2)[C@H]2c3cc(C(=O)N(C)C)n(CCN4CNCC4=O)c3C[C@H]2CN1C(=O)c1ccccc1,-0.663,-0.261,-0.254,0.316,0.177,-0.812,0.489 (inactive),-0.111,-1.28,0.367 (inactive)
[N-]=[N+]=NCc1ccccc1C[C@@]1(C(=O)NCC(O)CO)N=C(c2ccc(OCCCO)cc2)O[C@@H]1c1ccccc1N=[N+]=[N-] (stereo not given in full),-2.46,0.223,-1.75,-2.92,-3.45,-0.158,-0.731 (inactive),-1.19,-0.999,-3.5 (inactive)
C=CCNC(=O)[C@H]1[C@@H]2C(=O)O[C@@H](c3ccccc3)[C@@H](c3ccccc3)N2[C@@H](c2ccc(OCCO)cc2)[C@]12C(=O)N(C(=O)OCCOC)c1ccccc12,0.111,1.47,-0.109,-0.472,-2.66,1.34,0.131 (inactive),-0.562,0.465,-0.918 (inactive)
CCC(CC)C(O)C1C=CC2C(=O)N(C)C(=O)C2N1Nc1ccccc1 (stereo not given),0.095,-1.07,0.597,-0.299,-0.469,-0.843,-0.83 (inactive),-0.802,0.0765,0.78 (inactive)
CC(C)(C)C(=O)N[C@@H](c1ccc(Cl)cc1)[C@]1(C)C[C@H]1C1CCCCC1,-1.07,0.459,-0.492,-1.22,-1.43,4.37,-0.594 (inactive),-0.533,0.162,-0.466 (inactive)
C=CCN1C(=O)[C@]2(O[C@H](CCO)[C@@H]([Si](C)(C)c3ccc(OC)cc3)[C@@H]2C)c2cc(N3C(=O)c4cccc5cccc3c45)ccc21,-3.27,0.105,-4.63,-2.63,-4.34,-2.32,0.697 (inactive),-0.955,-2.28,-5.26 (inactive)
CC(C)OC(=O)C=C1C[C@@H](c2ccccc2C(F)(F)F)O[C@@H](c2ccccc2C(F)(F)F)O1,-0.677,-0.984,0.761,0.737,0.217,0.752,0.341 (inactive),0.589,-0.541,1.08 (inactive)
CCOC(=O)C[C@H]1[C@H](OC(=O)c2cc3ccccc3oc2=O)[C@@H](NC(=O)Cc2ccc(OC)cc2)c2cc(OCCCO)ccc2N1C(=O)c1ccccc1,-0.172,2.17,-0.56,-0.0168,-0.606,-0.412,-0.111 (inactive),-0.135,-0.244,-0.714 (inactive)
O=C1O[C@H](c2ccccc2)[C@H](c2ccccc2)N2[C@H]1[C@@H](C(=O)O)[C@]1(C(=O)Nc3ccc(C#CCCO)cc31)[C@H]2c1ccc(O)cc1,1.46,0.339,-0.215,0.536,0.858,-0.308,-0.395 (inactive),-0.896,-0.565,1.52 (inactive)
COC(=O)[C@@]1(Cc2ccccc2)[C@H]2c3cc(C(=O)N4CCCC4)n(Cc4cccc5ccccc45)c3C[C@H]2CN1C(=O)c1ccccc1,-0.692,-0.57,-0.824,-1.42,-3.92,1.04,-2.12 (inactive),-0.784,-1.74,-1.19 (inactive)
CC1CC/C=C\[C@H]2OC34C=CCN(Cn5nnc6ccccc65)C(=O)[C@H]3N(C(CO)C(C)C)C(=O)[C@@H]4C2C(=O)O1 (stereo not given in full),0.101,0.0716,0.0778,0.654,-0.872,-0.388,-0.573 (inactive),-0.637,-0.454,0.238 (inactive)
COCCCNC(=O)[C@@]1(Cc2ccccc2)N=C(c2ccc(OCCCO)cc2)O[C@H]1c1ccccc1,-0.736,-0.493,-0.104,-1.03,-0.856,0.00935,0.425 (inactive),-1.11,-0.314,1.57 (inactive)
CC(C)C(CO)N1C(=O)[C@@H]2[C@H]3C(=O)OCC=C[C@H]3OC23C=CCN(C(C)C)C(=O)[C@@H]13 (stereo not given in full),-0.368,0.877,-0.185,-0.181,0.642,-0.304,0.148 (inactive),-0.0287,-0.0116,0.711 (inactive)
COc1ccc(C(O)C2C=CC3C(=O)NC(=O)C3N2Nc2ccccn2)c2ccccc12 (stereo not given),0.606,-1.17,0.384,-0.178,0.384,-1.11,0.296 (inactive),-0.905,-0.143,-0.703 (inactive)
CCOC(=O)C[C@H]1[C@H](OC(=O)c2cc3ccccc3oc2=O)[C@@H](NC(=O)C2CCCCC2)c2cc(OCCCO)ccc2N1C(=O)c1ccccc1,-0.11,3.15,0.914,0.172,-0.594,1.36,-0.186 (inactive),-0.848,0.739,-0.713 (inactive)
COC(=O)[C@@]1(Cc2ccc(F)cc2)[C@H]2c3cc(C(=O)N(C)C)n(Cc4ccc(S(C)(=O)=O)cc4)c3C[C@H]2CN1C(=O)c1ccccc1,-0.379,-0.631,0.137,0.373,-0.198,3.32,-0.224 (inactive),0.059,0.125,-0.46 (inactive)
COCCOC(=O)N1C(=O)[C@@]2(c3cc(C#CCCO)ccc31)[C@H](C(=O)N1CCc3cc(OC)c(OC)cc3C1)[C@H]1C(=O)O[C@H](c3ccccc3)[C@H](c3ccccc3)N1[C@@H]2c1ccc(O)cc1,-0.235,0.0133,2.58,0.587,0.245,-0.404,0.0353 (inactive),-0.385,-0.546,-0.689 (inactive)
NCCCCCNC(=O)[C@@H]1C[C@@H]2C(=O)N[C@@H](Cc3ccccc3)C(=O)N2[C@@H]1c1cccc(OCCO)c1,-0.349,0.512,-0.442,0.143,-0.371,-1.04,-0.684 (inactive),-0.0752,0.894,-0.403 (inactive)
CN1C(=O)C2C=CC(C(O)Cc3ccccc3)N(Nc3ccccc3)C2C1=O (stereo not given),0.368,-1.33,0.0486,-1.48,-0.618,-1.32,-1.06 (inactive),0.0363,0.155,-0.528 (inactive)
[N-]=[N+]=NCc1ccccc1C[C@]1(C(=O)NCC(O)CO)N=C(c2ccc(OCCCO)cc2)O[C@H]1c1ccccc1 (stereo not given in full),-0.691,0.0311,-1.25,-2.42,-1.81,-1.31,-0.142 (inactive),-0.547,-0.727,-0.246 (inactive)
COc1ccc(C(=O)O[C@H]2CC[C@]3(C)C4=C(CCC3C2(C)C)[C@]2(C)CC[C@H]([C@H](C)CCCC(C)C)[C@@]2(C)CC4)cc1 (stereo not given in full),0.373,0.586,0.729,0.41,0.784,2.19,0.375 (inactive),-0.0976,-1.47,0.936 (inactive)
O=C1c2ccccc2[C@@]2(Cc3ccccc3N(CC(F)(F)F)C2=O)[C@H](c2ccc(CO)cc2)N1Cc1ccccc1Cl,0.609,0.889,-0.0395,-0.354,-0.936,-0.0535,-0.483 (inactive),-0.131,0.165,-0.142 (inactive)
[N-]=[N+]=NCc1ccccc1C[C@]1(C(=O)N2CCOCC2)N=C(c2ccc(OCCCO)cc2)O[C@H]1c1ccccc1N=[N+]=[N-],-1.37,1.97,-0.956,-1.28,-3.42,0.665,-0.817 (inactive),-1.1,-1.47,-0.678 (inactive)

# — PubChem BioAssay
